Measurements: the supplement of paper PMC6897291
Counter-ions that a name gives are not always drawn.

System: RIVA
Experiment: growth inhibition by drug plus 177Lu-lilotomab satetraxetan (1 - RLU/untreated control) (fraction); higher = stronger inhibition
Conditions: 177Lu-lilotomab satetraxetan 0.5 ug/ml
Method: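 RIVA (RI-1) ABC-DLBCL cells were pretreated or not for 18 h with 0.5 ug/ml 177Lu-lilotomab satetraxetan (600 MBq/mg), washed and seeded (3000 cells/well) on 384-well plates pre-printed with the Selleck Cambridge Cancer Compound library. Viability was read by RealTime-Glo luminescence on days 3-6 after seeding. Effect = 1 - RLU/mean RLU of the 48 untreated no-drug control wells per plate; Bliss score = (M-E)/(1-Fa).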

SMILES	growth inhibition by drug plus 177Lu-lilotomab satetraxetan (10 nM, time (day): 3)	growth inhibition by drug plus 177Lu-lilotomab satetraxetan (10 nM, time (day): 4)	growth inhibition by drug plus 177Lu-lilotomab satetraxetan (10 nM, time (day): 5)	growth inhibition by drug plus 177Lu-lilotomab satetraxetan (10 nM, time (day): 6)	growth inhibition by drug plus 177Lu-lilotomab satetraxetan (100 nM, time (day): 3)	growth inhibition by drug plus 177Lu-lilotomab satetraxetan (100 nM, time (day): 4)	growth inhibition by drug plus 177Lu-lilotomab satetraxetan (100 nM, time (day): 5)	growth inhibition by drug plus 177Lu-lilotomab satetraxetan (100 nM, time (day): 6)
CN[C@@H](C)C(=O)N[C@H]1CN(C(=O)CC(C)C)CC[C@H]2CC[C@@H](C(=O)NC(c3ccccc3)c3ccccc3)N2C1=O	0.456	0.56	0.581	0.599	0.456	0.551	0.567	0.544
O=C(Cc1ccc(-c2ccc(OCCN3CCOCC3)cc2)cn1)NCc1ccccc1	0.466	0.544	0.565	0.575	0.833	0.839	0.863	0.881
O=C(c1cc(Cc2n[nH]c(=O)c3ccccc23)ccc1F)N1CCN(C(=O)C2CC2)CC1 [Olaparib (AZD2281)]	0.539	0.593	0.618	0.613	0.39	0.482	0.505	0.533
Nc1nc2[nH]cc(CCc3ccc(C(=O)N[C@@H](CCC(=O)O)C(=O)O)cc3)c2c(=O)[nH]1 [Pemetrexed]	0.279	0.458	0.483	0.497	0.325	0.44	0.436	0.408
COC1=CC(c2cc3ccccc3[nH]2)=N/C1=C\c1[nH]c(C)cc1C [Obatoclax mesylate (GX15-070)]	0.479	0.58	0.604	0.618	0.201	0.411	0.412	0.435
